Assay results as given in PubChem BioAssay (Tox21).
Unmarked numbers belong to inactive results. Results filed as inconclusive are left out. A call without a number means that no potency is given here. The source made the active and inactive calls. Unless noted, calls follow the shape of the full dose curve.

Key:
[1] = Nuclear factor erythroid 2-related factor 2/antioxidant responsive element (Nrf2/ARE) small molecule agonists: qHTS cell viability counter screen in human keratinocytes (AID 1919968; active = well fitted curve in the direction sought with a large enough effect in the repeat runs; an effect the other way counts as inactive or inconclusive; also: nearly all actives have a fitted effect of over 55% in size)
In short: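 In human HaCaT keratinocytes stably expressing an ARE-driven luciferase, compound exposure lasted 23 h at 37 C under 5% CO2. Viable cells are quantified with a protease-based fluorogenic reagent (CellTiter-Fluor) read 1 h after addition.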

[2] = Nuclear factor erythroid 2-related factor 2/antioxidant responsive element (Nrf2/ARE) small molecule agonists: luciferase reporter gene qHTS assay in human keratinocytes (AID 1919969); also: nearly all actives have a fitted effect of over 35% in size; also: potency is read from the fitted curve at half-maximal effect
[3] = target: Gonadotropin-releasing hormone receptor (Homo sapiens) (UniProt P30968); assay: Human gonadotropin-releasing hormone receptor (GnRHR) small molecule agonists, calcium flux assay in GnRHR-HEK293 cells (AID 1920063); also: nearly all actives have a fitted effect of over 35% in size
In short: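 Intracellular calcium rise is the read-out: engineered human GnRHR HEK293 cells, dye-loaded, are exposed to DMSO-dissolved compounds and fluorescence at Ex/Em 480/540 is tracked for 3 min.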

[4] = target: KiSS-1 receptor (Homo sapiens) (UniProt Q969F8); assay: Human kisspeptin (KISS1R) small molecule agonists, calcium flux assay in KISS1R-HEK293 cells (AID 1920064; active = well fitted curve in the direction sought with a large enough effect in the repeat runs; an effect the other way counts as inactive or inconclusive)
In short: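 Concentration-response testing used 15 concentrations in triplicate on human KISS1R-expressing HEK293 cells. Calcium-dependent fluorescence (Ex/Em 480/540) was followed kinetically for 3 min after compound transfer.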

[5] = G protein-coupled receptor (GPCR) small molecule agonists, calcium flux assay: HEK293 wild type cell line counter screen (AID 1920065)
In short: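 Fluorescence intensity signals activation. After overnight (18 h) culture and a 1 h calcium dye load at 37 C, compounds are added by pin tool and the plate read at 480/540 nm for 3 min in 1 s steps.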

[6] = p53 small molecule agonists, cell-based qHTS assay with human liver microsomes (AID 1963577);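 also: p53 response element beta-lactamase reporter cells with liver microsomes plus NADPH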
In short: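 Metabolically competent format: test substances, human liver microsomes and NADPH (both 0.5 mg/mL final) incubated with p53RE-bla cells 16 h at 37 C. Beta-lactamase reporter signal then quantified by fluorescence.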

[7] = p53 small molecule agonists, cell-based qHTS assay with rat liver microsomes (AID 1963578)
In short: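 Each plate received p53RE-bla cells, then compound, then rat liver microsomes and NADPH (both 0.5 mg/mL final). Plates were held 16 h at 37 C, and beta-lactamase activity was detected with LiveBLAzer over 2 h.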

[8] = p53 small molecule agonists, cell-based qHTS assay with rat liver microsomes: qHTS cell viability counter screen (AID 1963580); also: nearly all actives have a fitted effect of over 45% in size
In short: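 Cytotoxicity counter screen: intracellular ATP read by CellTiter-Glo luminescence in the p53 reporter wells. HCT-116 p53RE-bla cells were treated for 16 h at 37 C alongside rat liver microsomes and NADPH, each 0.5 mg/mL final.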

[9] = p53 small molecule agonists, cell-based qHTS assay: qHTS cell viability counter screen (AID 1963581); also: nearly all actives have a fitted effect of over 45% in size
In short: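 Luminescence from CellTiter-Glo, reflecting ATP content, serves as the cytotoxicity measure; it is taken after the 2 h reporter substrate step in HCT-116 p53RE-bla cells dosed for 16 h at 37 C.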

[10] = p53 small molecule agonists, cell-based qHTS assay (AID 1963582; active = well fitted activation curve with a large enough effect in the signal ratio in the repeat runs, not every such curve was filed as active; the % refers to the signal ratio)
In short: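 After plating, p53RE-bla cells sat 5 h in the incubator; compounds or DMSO vehicle were pinned in; a 16 h incubation at 37 C followed; FRET substrate was added and, 2 h later at RT, fluorescence was measured.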

[11] = cAMP Responsive Elements (CRE) small molecule agonists, cell-based qHTS assay (AID 1963590)
In short: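 Compound exposure lasted 3 h at 37 C/5% CO2 in CRE-bla HEK 293T cells grown in assay medium with 10% dialyzed FBS and 25 mM HEPES. Reporter signal came from LiveBLAzer B/G FRET substrate, 2 h, room temperature.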

[12] = target: Beta-2 adrenergic receptor (Homo sapiens) (UniProt P07550); assay: Adrenergic beta2 receptor (ADRB2) small molecule antagonists, cell-based qHTS assay (AID 1963592); also: series mostly up to about 92 µM; nearly all actives have a fitted effect of over 50% in size
In short: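 Assay format: CHO-ADRB2 cells, 18-20hr seeding at 37C/5% CO2, then compound plus 1nM isoproterenol agonist mix for 0.5hr RT. Homogeneous time-resolved fluorescence cAMP detection after 1hr, expressed as 665/615 nm ratio.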

[13] = target: D(2) dopamine receptor (Homo sapiens) (UniProt P14416); assay: Dopamine D2 receptor (DRD2) small molecule agonists, cell-based qHTS assay (AID 1963594); also: nearly all actives have a fitted effect of over 35% in size
In short: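 cAMP accumulation in DRD2-HEK293 cells measured by HTRF after 1 h detection; compounds added 10 min before NKH477 (200nM […]) forskolin-analogue stimulation, 30 min at room temperature, with Ro20-1724 present at 0.1 mM final.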

[14] = target: 5-hydroxytryptamine receptor 2A (Homo sapiens) (UniProt P28223); assay: 5-hydroxytryptamine receptor 2A (HTR2A) small molecule antagonists, cell-based qHTS assay (AID 1963586); also: nearly all actives have a fitted effect of over 45% in size; also: potency is read from the fitted curve at half-maximal effect
In short: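 CHO cells stably expressing human HTR2A were plated for 18 h at 37 C, then loaded with calcium dye for 1 h. Compounds were preincubated 5 min at room temperature before DOI (4 nM solution) was added. Kinetic fluorescence was read for 3 min.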

[15] = target: Muscarinic acetylcholine receptor M1 (Homo sapiens) (UniProt P11229); assay: Cholinergic receptor muscarinic 1 (CHRM1) small molecule antagonists, cell-based qHTS assay (AID 1963588); also: nearly all actives have a fitted effect of over 40% in size
In short: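 Compounds were tested at 15 concentrations in three independent runs. Dye-loaded CHRM1-CHO cells were exposed 5 min at room temperature before stimulation by acetylcholine added at 50nM. Intracellular calcium was read kinetically on FDSS for 3 min.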

[16] = target: Muscarinic acetylcholine receptor M1 (Homo sapiens) (UniProt P11229); assay: Cholinergic receptor muscarinic 1 (CHRM1) small molecule agonists, cell-based qHTS assay (AID 1963589); also: nearly all actives have a fitted effect of over 35% in size
In short: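 Fluorescent calcium dye reports M1 activation in stably transfected CHO cells. Compounds, 15 concentrations, added after 1 h dye loading at 37 C; kinetic reading at 1 sec intervals.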

[17] = target: D(2) dopamine receptor (Homo sapiens) (UniProt P14416); assay: Dopamine D2 receptor (DRD2) small molecule antagonists, cell-based qHTS assay (AID 1963595; active = well fitted inhibition curve with a large enough effect in the signal ratio in the repeat runs, with a control signal flat; the % refers to the signal ratio)
In short: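 Readout: HTRF cAMP, cAMP-d2 competing with cellular cAMP for anti-cAMP cryptate, read after 1 h. Cells: DRD2-HEK293. Conditions: 0.1 mM Ro20-1724, 12 nM quinpirole, 200 nM NKH477, 30 min RT.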

[18] = target: 5-hydroxytryptamine receptor 2A (Homo sapiens) (UniProt P28223); assay: 5-hydroxytryptamine receptor 2A (HTR2A) small molecule agonists, cell-based qHTS assay (AID 1963587); also: nearly all actives have a fitted effect of over 30% in size
In short: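 Kinetic calcium-flux fluorescence (2 min, 1 sec intervals) after compound addition in agonist mode. HTR2A-CHO cells were cultured 18 h, then dye-loaded 1 h at 37 C.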

[19] = cAMP Responsive Elements (CRE) small molecule antagonists, cell-based qHTS assay (AID 1963591; active = well fitted inhibition curve with a large enough effect in the signal ratio in the repeat runs, not every such curve was filed as active; the % refers to the signal ratio)
In short: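 Stimulation used NKH477 at a final 0.25 uM for 3 h in compound-treated CRE-bla HEK293T cells, seeded 18 h beforehand. Reporter activity was measured with LiveBLAzer B/G FRET substrate after 2 h at room temperature.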

Muscarinic acetylcholine receptor M1 (Homo sapiens), sequence (P11229 whole entry, looked up): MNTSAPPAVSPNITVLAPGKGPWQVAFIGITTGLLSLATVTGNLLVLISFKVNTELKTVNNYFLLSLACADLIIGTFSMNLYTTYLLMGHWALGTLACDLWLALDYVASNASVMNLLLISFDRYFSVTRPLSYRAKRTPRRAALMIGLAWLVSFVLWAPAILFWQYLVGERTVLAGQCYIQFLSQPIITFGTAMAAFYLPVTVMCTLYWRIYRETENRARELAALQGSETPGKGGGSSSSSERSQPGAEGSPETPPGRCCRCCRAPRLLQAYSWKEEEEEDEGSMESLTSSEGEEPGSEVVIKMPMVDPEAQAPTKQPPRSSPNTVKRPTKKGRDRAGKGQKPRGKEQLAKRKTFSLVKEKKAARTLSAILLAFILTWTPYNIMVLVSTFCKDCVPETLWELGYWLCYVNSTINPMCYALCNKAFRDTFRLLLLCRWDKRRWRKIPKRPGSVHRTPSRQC
5-hydroxytryptamine receptor 2A (Homo sapiens), sequence (P28223 whole entry, looked up): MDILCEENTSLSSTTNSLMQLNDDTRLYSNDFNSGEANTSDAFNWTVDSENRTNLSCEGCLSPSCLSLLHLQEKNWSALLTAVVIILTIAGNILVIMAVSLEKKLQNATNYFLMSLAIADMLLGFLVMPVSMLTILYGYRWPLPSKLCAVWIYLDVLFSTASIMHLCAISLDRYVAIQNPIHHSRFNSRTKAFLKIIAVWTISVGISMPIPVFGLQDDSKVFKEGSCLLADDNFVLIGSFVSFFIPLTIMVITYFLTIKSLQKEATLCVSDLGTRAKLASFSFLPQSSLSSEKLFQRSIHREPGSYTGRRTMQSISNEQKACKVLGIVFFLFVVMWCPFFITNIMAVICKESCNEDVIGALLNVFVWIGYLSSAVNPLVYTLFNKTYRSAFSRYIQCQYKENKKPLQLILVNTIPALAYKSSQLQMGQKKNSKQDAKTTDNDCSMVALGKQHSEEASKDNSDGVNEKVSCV
Gonadotropin-releasing hormone receptor (Homo sapiens), sequence (P30968 whole entry, looked up): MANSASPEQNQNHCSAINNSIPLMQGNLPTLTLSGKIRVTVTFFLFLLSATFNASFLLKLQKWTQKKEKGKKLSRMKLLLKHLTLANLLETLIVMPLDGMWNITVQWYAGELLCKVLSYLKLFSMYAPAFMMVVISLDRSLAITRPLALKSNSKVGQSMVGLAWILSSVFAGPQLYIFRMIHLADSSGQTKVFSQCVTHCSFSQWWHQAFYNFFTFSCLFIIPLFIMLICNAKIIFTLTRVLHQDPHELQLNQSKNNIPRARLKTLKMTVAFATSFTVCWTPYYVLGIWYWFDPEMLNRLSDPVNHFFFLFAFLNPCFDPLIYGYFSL
KiSS-1 receptor (Homo sapiens), sequence (Q969F8 whole entry, looked up): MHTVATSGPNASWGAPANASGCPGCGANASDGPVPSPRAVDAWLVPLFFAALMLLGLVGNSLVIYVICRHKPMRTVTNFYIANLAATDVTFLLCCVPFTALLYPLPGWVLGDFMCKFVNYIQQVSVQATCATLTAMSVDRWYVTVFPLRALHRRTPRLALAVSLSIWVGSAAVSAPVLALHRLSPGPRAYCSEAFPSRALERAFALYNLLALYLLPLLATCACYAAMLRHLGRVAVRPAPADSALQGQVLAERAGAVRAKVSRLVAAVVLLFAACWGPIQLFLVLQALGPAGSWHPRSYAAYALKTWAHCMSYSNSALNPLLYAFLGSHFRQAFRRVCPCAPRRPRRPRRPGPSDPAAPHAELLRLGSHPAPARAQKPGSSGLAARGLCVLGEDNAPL
D(2) dopamine receptor (Homo sapiens), sequence (P14416 whole entry, looked up): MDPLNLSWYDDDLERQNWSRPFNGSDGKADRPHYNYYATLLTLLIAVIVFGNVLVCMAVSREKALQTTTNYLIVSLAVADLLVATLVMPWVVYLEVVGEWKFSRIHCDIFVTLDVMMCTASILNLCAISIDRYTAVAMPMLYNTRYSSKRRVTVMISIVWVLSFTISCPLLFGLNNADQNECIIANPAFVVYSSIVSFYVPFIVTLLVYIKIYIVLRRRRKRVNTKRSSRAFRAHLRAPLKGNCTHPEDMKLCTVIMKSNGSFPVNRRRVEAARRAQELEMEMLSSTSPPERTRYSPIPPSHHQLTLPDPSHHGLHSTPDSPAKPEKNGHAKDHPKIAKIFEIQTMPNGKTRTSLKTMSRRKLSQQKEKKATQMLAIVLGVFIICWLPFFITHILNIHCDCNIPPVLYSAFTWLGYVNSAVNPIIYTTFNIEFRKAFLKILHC
Beta-2 adrenergic receptor (Homo sapiens), sequence (P07550 whole entry, looked up): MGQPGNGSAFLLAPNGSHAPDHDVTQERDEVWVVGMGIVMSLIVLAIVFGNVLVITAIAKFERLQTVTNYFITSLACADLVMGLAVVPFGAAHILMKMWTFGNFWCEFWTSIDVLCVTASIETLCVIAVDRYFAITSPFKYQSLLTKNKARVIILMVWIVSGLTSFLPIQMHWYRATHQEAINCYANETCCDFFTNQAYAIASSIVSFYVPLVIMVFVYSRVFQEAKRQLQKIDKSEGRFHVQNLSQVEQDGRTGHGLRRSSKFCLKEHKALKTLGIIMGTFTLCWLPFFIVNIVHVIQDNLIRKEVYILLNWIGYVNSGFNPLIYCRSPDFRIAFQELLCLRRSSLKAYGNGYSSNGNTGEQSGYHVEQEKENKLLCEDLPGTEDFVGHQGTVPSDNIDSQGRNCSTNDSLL

Cc1nccn1CC1CCc2c(c3ccccc3n2C)C1=O (stereo not given)
Potency [1]: inactive | Potency [2]: inactive | Potency [3]: inactive | outcome [4]: inactive | outcome [5]: inactive | Potency [6]: inactive | Potency [7]: inactive | Potency [8]: inactive | Potency [9]: inactive | Potency [10]: inactive | Potency [11]: inactive | Potency [12]: inactive | Potency [13]: inactive

CC(=O)Oc1ccc(C2(c3ccc(OC(C)=O)cc3)C(=O)Nc3ccccc32)cc1
Potency [1]: inactive | Potency [2]: 0.266 µM (active) | Potency [3]: inactive | outcome [4]: inactive | outcome [5]: inactive | Potency [6]: inactive | Potency [7]: inactive | Potency [8]: inactive | Potency [9]: inactive | Potency [14]: inactive | Potency [15]: inactive | Potency [16]: inactive | Potency [11]: inactive | Potency [12]: inactive | Potency [13]: inactive | Potency [17]: inactive

COc1cc(C(=O)NCCCCCC(=O)O)cc(OC)c1OC
Potency [1]: inactive | Potency [2]: inactive | Potency [3]: inactive | outcome [4]: inactive | outcome [5]: inactive | Potency [6]: inactive | Potency [7]: inactive | Potency [8]: inactive | Potency [9]: inactive | Potency [14]: inactive | Potency [18]: inactive | Potency [15]: inactive | Potency [16]: inactive | Potency [11]: inactive | Potency [12]: inactive | Potency [17]: inactive

CC[C@@]1(O)C(=O)OCc2c1cc1n(c2=O)Cc2c-1nc1ccccc1c2/C=N/OC(C)(C)C
Potency [1]: inactive | Potency [2]: inactive | Potency [3]: inactive | outcome [4]: inactive | outcome [5]: inactive | Potency [6]: inactive | Potency [7]: inactive | Potency [8]: inactive | Potency [9]: inactive | Potency [14]: 5.79 µM (active) | Potency [18]: inactive | Potency [12]: inactive | Potency [17]: inactive

NCCCC[C@H](N[C@@H](CCc1ccccc1)C(=O)O)C(=O)N1CCC[C@H]1C(=O)O
Potency [1]: inactive | Potency [2]: inactive | Potency [3]: inactive | outcome [4]: inactive | outcome [5]: inactive | Potency [6]: inactive | Potency [7]: inactive | Potency [8]: inactive | Potency [9]: inactive | Potency [10]: inactive | Potency [11]: inactive | Potency [19]: inactive | Potency [12]: inactive | Potency [13]: inactive | Potency [17]: inactive

CN(C)[C@@H]1C(=O)C(C(=O)NCN2CCCC2)=C(O)[C@@]2(O)C(=O)C3=C(O)c4c(O)cccc4[C@@](C)(O)C3C[C@@H]12 (stereo not given in full)
Potency [1]: inactive | Potency [2]: inactive | Potency [3]: inactive | outcome [4]: inactive | outcome [5]: inactive | Potency [6]: inactive | Potency [7]: inactive | Potency [8]: inactive | Potency [9]: inactive | Potency [14]: inactive | Potency [18]: inactive | Potency [15]: inactive | Potency [16]: inactive | Potency [11]: inactive | Potency [19]: inactive | Potency [17]: inactive

CCn1cc(C(=O)O)c(=O)c2cc(F)c(N3CCN(C)CC3)cc21
activity change, negative = cytotoxicity [1]: 14.8% [at 19 µM] | activity, positive = activation [2]: -5.55% [at 19 µM] | activity change [3]: -1.03% [at 11.8 µM, active compounds read high] | activation [4]: -0.924% [at 15.8 µM] | activation [5]: -0.469% [at 11.8 µM] | activation [6]: 0.192% [at 13.5 µM] | activation [7]: -1.11% [at 13.6 µM] | activity change, negative = cytotoxicity [8]: -0.739% [at 13.5 µM] | activity change, negative = cytotoxicity [9]: -4.59% [at 13.5 µM] | activation [10]: -0.0544% [at 13.5 µM] | activation [11]: -2.07% [at 19 µM] | activity change, negative = inhibition [19]: -14.3% [at 18.9 µM] | activity change, negative = inhibition [12]: 0.624% [at 19 µM] | activation [13]: 19.5% [at 19 µM]

CC1(C)OC(=O)Nc2ccc(Br)cc21
Potency [1]: inactive | Potency [2]: inactive | Potency [3]: inactive | outcome [4]: inactive | outcome [5]: inactive | Potency [6]: inactive | Potency [7]: inactive | Potency [8]: inactive | Potency [9]: inactive | Potency [10]: inactive | Potency [18]: inactive | Potency [15]: inactive | Potency [16]: inactive | Potency [11]: inactive | Potency [12]: inactive | Potency [13]: inactive | Potency [17]: inactive
